Only some compounds are listed: those with a hit (about 8.1% of all), similar ones and a draw of the others.
KB-3-1 cytotox – KB-3-1 parental cell cytotoxicity; KB-3-1 viability, CellTiter-Glo ATP luminescence, 72 h; Potency, µM (top dose mostly 46.1 µM), most hits filed as cytotoxic; 1.4% of 400,000 active; AID 1347075; also: nearly all actives have a fitted effect of over 60% in size
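Using CellTiter-Glo luminescence, growth of non-resistant KB-3-1 adenocarcinoma cells is assessed 72 h after pin-tool compound addition at 37 °C. Normalized responses across the concentration series yield fitted curves.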
KB-V1 MDR tox – KB-V1 MDR subline cytotoxicity | AID 1347076 | 3.4% of 400,000 active | Potency, µM (series often up to 46.1 µM), usual class: cytotoxic | KB-V1 MDR cells viability, CellTiter-Glo, 72 h; also: nearly all actives have a fitted effect of over 60% in size
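KB-V1, DMEM (no phenol red) + 10% FBS; cpd pin-transferred, titration series; 72 h, 37 degrees C; CellTiter-Glo, luminescence. Data normalized, curve-fit.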
MCF10A rerep – induces DNA re-replication in MCF 10a normal breast cells. MCF 10A DNA re-replication, Hoechst nuclear intensity, 48 h. Potency, µM (titrated, usually from 46.1 µM), usual class: activators. 2.9% of 350,000 active; also: nearly all actives have a fitted effect of over 50% in size
SW480 rerep – induces DNA re-replication in SW480 colon adenocarcinoma cells | AID 624297 | 1.8% of 340,000 active | Potency, µM (highest dose often 46.1 µM), most hits filed as activators | SW480 DNA re-replication, Hoechst DNA content imaging, 48 h; also: nearly all actives have a fitted effect of over 55% in size
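Image-based read-out: total Hoechst fluorescence of nuclei (405 nm excitation, 500-530 nm emission), with hits raising the fraction of high-intensity nuclei. SW480 colon cells incubated 48 hr with compounds at 37 C.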
ELG1 repair inh – blocks ELG1-dependent DNA repair in HEK293T cells; 2.3% of 330,000 active; HEK293T ELG1-luciferase reporter, luminescence, 16 h; DNA damage induced by 5-fluorouridine; AID 504467; Potency, µM (titrated, usually from 46.1 µM), actives largely listed as inhibitors; also: nearly all actives have a fitted effect of over 55% in size
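DMSO vehicle served as the neutral condition. Each well held 2,000 cells given 5-fluorouridine plus compound; after 16 hr at 37 °C/5% CO2, ONE-Glo was added and luciferase measured 30 min later.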
Numbers stand for hits; - = inactive; ? = inconclusive; . = no result given; [ ] = dose if it differs, or a comment. Calls follow the shape of the dose curve; as a rule, active = well fitted curve in the direction sought with a large enough effect; inconclusive = small, poorly fitted or top-dose-only effect, or another doubt; inactive = no such curve, though single readings can be large; an effect the other way counts as inactive or inconclusive.

SMILES | KB-3-1 cytotox | KB-V1 MDR tox | MCF10A rerep | SW480 rerep | ELG1 repair inh
CCOC(=O)c1c(NC(=O)CCl)sc(CN(C)C)c1-c1ccccc1 | ? | - | ? | ? | -
CC(=O)Nc1nc2ccccc2n1Cc1ccc(Cl)cc1 | 9.2µM | ? | - | ? | 13µM
CCc1ccc(CNC(=O)CCCC(=O)n2nc(C)c3ccccc32)cc1 | - | - | - | - | -
CS(=O)(=O)N1CCN(C(=O)c2cc(-c3cccnc3)nc3ccc(Cl)cc23)CC1 | - | - | - | - | ?
CCc1cc(=O)oc2cc(C)cc(OC(C)C(=O)NCc3ccncc3)c12 (stereo unspecified) | - | - | - | - | -
O=C(/C=C/c1cccs1)NC(=S)NNC(=O)c1ccccc1O | 2.59µM | - | ? | ? | ?
COc1ccccc1C(=O)N/C(=C\c1cn(S(=O)(=O)N(C)C)c2ccccc12)C(=O)N1CCCCC1 | - | - | - | - | -
CCOc1ccc(NC(=O)c2cccc(S(=O)(=O)Nc3c(C)n(C)n(-c4ccccc4)c3=O)c2)cc1 | - | - | - | - | .
CCOc1ccc(N(C(=O)/C=C/C(=O)Nc2cc(C)on2)C(C(=O)NC2CCCC2)c2ccccc2C)cc1 (stereo unspecified) | 9.2µM | ? | - | - | -
O=C(COC(=O)c1ccc(F)cc1)NCc1ccc(F)cc1 | ? | ? | - | - | -
O=S(=O)(c1ccc2ccccc2c1)N1CCN(C(=S)Nc2ccc(F)cc2)CC1 | ? | ? | - | . | 18µM
COc1cccc(C=C2SC(=S)NC2=O)c1 | ? | ? | 16µM | - | .
CC(C)c1ccc(NC(=S)N(C)CCc2ccccn2)cc1 | - | 23µM | - | - | -
C=CCOc1cccc(C(=O)/C=C2/C(=O)Nc3ccccc32)c1 | ? | - | 5.8µM | ? | -
O=C(NC1CC1)c1nc2c(nnn2Cc2ccccc2Cl)c(=O)[nH]1 | - | - | ? | - | ?
CCOP(=O)(OCC)c1nc(-c2ccc(Cl)cc2Cl)oc1N1CCCCC1 | - | ? | 16µM | - | ?
CCOC(=O)C(NC(=O)c1ccc(OC)cc1)(OCC1(CC)COC1)C(F)(F)F (stereo unspecified) | - | - | - | -[9.22 µM] | -
CCOC(=O)c1nnn(-c2ccc([N+](=O)[O-])cc2[N+](=O)[O-])c1C | 23.1µM | - | ? | 7.31µM | -
CCOc1ccc(-c2nc(-c3cccnc3)no2)cc1 | - | - | - | - | ?
CCOC(=O)C1CCCN(Cc2cccs2)C1 (stereo unspecified) | - | - | - | - | -
CCOC(=O)Cn1c(=O)n(CC2CCCO2)c2nc(-c3ccc(OCC)cc3)nc(C(N)=O)c21 (stereo unspecified) | - | - | . | . | .
C/C=C1\COC(C(=O)NCCN2CCCC2)(C(F)(F)F)C=C1C=C1CCCCC1 (stereo unspecified) | - | - | 6.5µM | ? | .
CCOC(=O)c1c(-c2ccccc2)csc1NC(=S)NC | - | - | 18µM | ? | -
CCOC(=O)c1nnn(-c2nc(N3CCCC3)nc(N3CCCC3)n2)c1-c1ccccc1 | ? | - | - | - | -
CSCCC1NC2(C(=O)Nc3c(C)cc(Cl)cc32)[C@@H]2C(=O)N(C3CCCC3)C(=O)[C@H]12 (stereo partly specified) | ? | 4.6µM | - | ? | ?
SMILES | KB-3-1 cytotox | KB-V1 MDR tox | MCF10A rerep | SW480 rerep | ELG1 repair inh
CCN(CC)c1ccc(/C=N/Nc2nc(C)cc(=O)[nH]2)c(O)c1 | 1.2µM | ? | 8.2µM | ? | ?
Cc1ccc(C2N(c3ccccc3)C(=O)N3CCCN23)cc1 (stereo unspecified) | - | - | - | 0.52µM | -
CCOc1ccc(CN(C)CC(=O)Nc2ccc([N+](=O)[O-])cc2Cl)cc1 | - | 16µM | - | - | ?
CCOC(=O)C(C)(C)N(Cc1ccccc1C)S(=O)(=O)c1ccc(Cl)c([N+](=O)[O-])c1 | - | - | 18µM | ? | ?
CCOC(=O)Cc1csc(NC(=O)Nc2ccc(F)cc2)n1 | - | - | - | - | 7.3µM
O=C(Nc1cccc2ccccc12)C1CCCC1 | - | - | - | ? | -
Clc1ccc(SCCn2cncn2)cc1 | - | - | - | - | -
Cc1nc2ccc(S(=O)(=O)Nc3cccc(-c4nc5cccnc5s4)c3)cc2s1 | ? | - | 6.51µM | - | -
CC(C)Cn1c(/C=N/Nc2nc3ccccc3[nH]2)nc2ccccc21 | 16.4µM | ? | - | ? | -
CCOc1cc(CN2CCc3c([nH]c4ccccc34)C2)ccc1OC | - | ? | - | - | -
Cc1ccc2cc(CN(c3ccccc3)S(=O)(=O)c3ccccc3)c(=O)[nH]c2c1 | - | - | - | - | -
O=C(O)CCn1cc(C2CC(c3ccccc3)=NN2c2ccccc2)c(-c2ccccc2)n1 (stereo unspecified) | - | - | 12µM | 23µM | -
COc1ccccc1N(CC(=O)N/N=C(\C)c1cccc(Br)c1)S(C)(=O)=O | - | 21µM | - | - | -
Cc1ncoc1C(=O)Nc1ccc2c(c1)OCCO2 | ? | - | - | - | ?
COc1cc(Cl)c(NS(=O)(=O)c2ccc(-c3cnc(C4CC4)o3)cc2)c(OC)c1 | 1.6µM | 1µM | . | . | .
O=C(Nc1ccccn1)C1CCN(S(=O)(=O)c2cccs2)CC1 | - | ? | - | - | -
O=C(CCNC(=O)c1ccc([N+](=O)[O-])cc1)Nc1ccc(Cl)c(S(=O)(=O)N2CCOCC2)c1 | - | ? | - | - | 18.3µM
C=C(c1ccc2nc(NC(=O)OC)[nH]c2c1)c1cccs1 | ? | 0.65µM | 0.58µM | 0.73µM | .
O=C1CC(N2CCCCCC2)C(=O)N1c1ccc(F)cc1 (stereo unspecified) | - | ? | 13µM | ? | -
O=C1c2ccccc2NC(c2ccc(-c3cccc([N+](=O)[O-])c3)o2)N1O (stereo unspecified) | ? | 2.3µM | - | - | ?
Cc1cccc(C)c1-n1c(SCC(=O)N2CC(=O)Nc3ccccc32)nc2ccccc2c1=O | ? | 18µM | - | . | -
O=C(C=C=Nc1ccccc1)C(=O)N=C=Cc1ccccc1 | - | - | 4.6µM | ? | -
CC(=O)c1sc(NC(=O)c2ccccc2)nc1-c1ccccc1 | - | - | 0.65µM | - | ?
COC(=O)c1cc(OC)c(OC)cc1NC(=O)c1ccc(OC)cc1 | - | - | ? | - | ?
CCCn1c(O)c(CN2CCCCC2)c(C)c(C#N)c1=O | - | ? | - | - | -
C=CCn1cccc(/C=C/C(=O)c2ccc(C(C)(C)C)cc2)c1=S | - | ? | 13µM | ? | ?
Cc1ccc(-n2nc(-c3ccco3)cc2C(=O)O)c(C)c1 | - | - | - | - | -
CC(C)c1nc2ccccc2c2nnc(SCC(=O)NCc3ccco3)n12 | ? | 4.1µM | ? | - | -
CC(C)(C)c1ccc(S(=O)(=O)NCC(=O)N2CCCC2)cc1 | - | - | - | 5.8µM | -
